USP10 inh – inhibitors of human USP10 deubiquitinase. inhibition, % at 20 µM. actives 1.1% (n = 47,000). purified USP10, Ub-rhodamine fluorescence, 60 min. Q14694. AID 1645856
USP30 inh – inhibitors of human USP30 deubiquitinase | Q70CQ3 | purified USP30, Ub-rhodamine cleavage fluorescence | inhibition, % at 25 µM | actives 5.3% (n = 47,000) | AID 1645860
USP8 inh – human USP8 deubiquitinase inhibition; P40818; purified USP8, Ub-rhodamine cleavage fluorescence, 30 min; inhibition, % at 20 µM; actives 4.2% (n = 47,000)
USP17 block – human USP17-like deubiquitinase inhibition; A8MUK1; purified USP17, Ub-rhodamine cleavage fluorescence, 3 h; inhibition, % at 50 µM; actives 6.5% (n = 47,000); AID 1645855
USP28 inh – human USP28 deubiquitinase inhibition. Q96RU2. purified USP28, Ub-rhodamine cleavage fluorescence, 30 min. inhibition, % at 25 µM. actives 3% (n = 47,000). AID 1645857
* = called active by the depositor; . = not tested or not shown. The list is not random: actives were taken first. Their share in the collection is about 14%. No stated cut-off is given here; in the data, active means inhibition above about 30%; inactive means the rest.

SMILES	USP10 inh	USP30 inh	USP8 inh	USP17 block	USP28 inh
O=C(NC1CC1)c1ccc(-n2cccn2)nc1	2	12	-16	8	0
Cc1ccc(NC(=O)CSc2nc3ncc(Br)cc3[nH]2)cc1C	6	.	6	60*	.
Nc1cc(C2CCN(C(=O)c3nccc4ccccc34)CC2)no1	-1	0	10	1	-2
COc1ccc(OC)c(NC(=O)C2=C(C)Nc3ncnn3C2c2ccccc2OCc2ccc(C)cc2)c1 (centres undefined)	-7	-20	1	58*	-3
CCn1c(SCC(=O)N2CCCC2)nnc1-c1ccc2c(c1)OCCCO2	0	4	-12	-3	-2
COc1ccc2c(c1)c1ncn(Cc3ccc4c(c3)OCO4)c(=O)c1n2C	-1	48*	26	35*	11
CCc1cc(=O)n(CC(=O)Nc2ccc(F)c(F)c2)c(N2CCOCC2)n1	-2	-1	7	5	5
Cc1noc(C)c1CCC(=O)NCc1ccc([C@@H]2NC(=O)N[C@H]3OCCC[C@H]32)cc1	3	23	12	10	9
Cc1ccc(S(=O)(=O)Nc2ccc(-c3nc4cccnc4s3)cc2C)cc1C	6	0	7	-3	4
CCCN1Cc2cccc(C(=O)NCc3ccc4c(c3)OCO4)c2C1=O	-3	16	8	8	35*
O=c1ccnc(Nc2cccc3ccccc23)[nH]1	1	-14	49*	16	-6
CCC(=O)N1CCN(c2nc3c(s2)CC(C(=O)NCc2ccccc2)CC3)CC1 (centres undefined)	-3	13	10	8	10
CCc1cc(=O)[nH]c(NC2CCN(CC(=O)NC3CCCCC3)CC2)n1	0	2	-12	0	-2
COc1ccc2c(c1)c1ncn(CCC3=CCCCC3)c(=O)c1n2C	7	31*	15	16	47*
Cn1c(=O)c2c(ncn2CC(=O)NC2CCCc3ccccc32)n(C)c1=O (centres undefined)	0	17	1	13	82*
O=C(CSc1ccc(-c2cccc([N+](=O)[O-])c2)nn1)Nc1cccc(F)c1	46*	45*	70*	79*	40*
COc1ccc(S(=O)(=O)N(Cc2ccc3c(c2)CCO3)C2CC2)cc1	9	13	8	18	0
CCOC(=O)c1cc2c(ccn2C)n1CC(=O)N(Cc1ccccc1)c1ccccc1	-11	-198	55*	29	-36
Cc1ccc(Cl)cc1-n1ncc2c1ncn1nc(C3CCCCC3)nc21	-1	24	70*	34*	15
CC(=O)Nc1ccc(S(=O)(=O)N2CCCC(C(=O)Nc3cccc4ccccc34)C2)cc1 (centres undefined)	5	56*	1	26	29
CCOc1ccc(S(=O)(=O)N2CCCCC2)cc1NC(=O)COc1ccc(Br)cc1	1	-37	8	-7	-9
CCn1c(SCC(=O)N2c3ccccc3CC2C)nnc1-c1ccc2c(c1)OCCO2 (centres undefined)	0	73*	-3	21	3
CCOC(=O)c1csc(-c2ccc(F)cc2F)n1	0	18	25	5	42*
CCc1nc(CN2CCN(C3CCOCC3)CC(C(N)=O)C2)c(C)[nH]1 (centres undefined)	-2	11	0	0	-1
O=C(Nc1ccccc1Cl)N(Cc1cc2cc3c(cc2[nH]c1=O)OCCO3)C1CCCCC1	2	-6	5	52*	11
SMILES	USP10 inh	USP30 inh	USP8 inh	USP17 block	USP28 inh
CCNC(=O)c1cc2nc(N(C)C)n(-c3ccccc3)c2s1	-3	-38	75*	38*	22
O=C(c1cc(C2CC2)[nH]n1)N1CCN(CCOc2ccc(Cl)cc2)CC1	0	20	9	-1	10
Cc1cccc(C(=O)N2CCc3cc(-c4nc(NC(=O)CN(C)C5CCCCC5)sc4C)ccc32)c1	5	10	19	30	12
Cc1nc(-c2noc3ccc(C(=O)NC4CCCC4)cc23)co1	3	33*	17	32*	17
Cc1ccc(CNC(=O)CCn2cnc3c(-c4ccccc4)noc3c2=O)cc1	0	28	-3	14	6
CN(C)S(=O)(=O)c1ccc(C(=O)Nc2sccc2C#N)cc1	-8	-90	-12	-7	-23
COc1ccc(NC(=O)c2ccco2)cc1NC(=O)c1ccc(F)cc1	5	-4	0	-9	2

From PubChem
